SRC2 inh = inhibits human steroid receptor coactivator 2; Q15596; HEK293 GAL4-SRC2 luciferase reporter, luminescence; inhibition, % at 9 µM; 0.17% of 370,000 active;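 active = inhibition above the mean inhibition of all tested compounds plus 3 SD, set per campaign, cut at about 52% in these data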;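 note: 0% = DMSO treated cells and 100% = cells given Gossypol at 36 µM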
GalR3 antagonist = blocks the human galanin receptor 3; inhibition, % at 3 µM; AID 651719; O60755; HEK293 GalR3-CNG cAMP membrane potential fluorescence; galR3 body fused to GalR1 C-terminus; 0.44% of 360,000 active;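 active = inhibition above the screen-wide average plus 3 SD, cut at about 13% in these data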;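 note: forskolin and galanin both at EC90 stimulate the cells; cAMP rise reported by CNG channel membrane potential dye signal; 0% = forskolin plus galanin with DMSO and 100% = forskolin alone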
NR2F2 inh = NR2F2 (human) inhibition, primary screen; 0.7% of 370,000 active; HEK293T NGFI-A luciferase reporter, luminescence; inhibition, % at 8.6 µM; P24468;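 active = inhibition above a per-plate cutoff, mean inhibition of test wells between control levels plus 3 SD, cut at about 38% in these data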;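 note: cells cotransfected with COUP-TFII expression vector driving the NGFI-A reporter; 0% = median of COUP-TF2 test wells and 100% = reporter-only cells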
SRC1 inh = inhibits human SRC1 coactivator. Q15788. HEK293 GAL4-SRC1 luciferase reporter, luminescence. inhibition, % at 3.6 µM. 0.12% of 360,000 active. AID 588354;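 active = inhibition above the campaign mean plus 3 SD, with each screening campaign given its own cutoff, cut at about 60% in these data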;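 note: 0% = DMSO treated cells and 100% = gossypol at 36 µM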
LRH-1 inv ag = NR5A2 inverse agonism in reporter assay | inhibition, % at 3.6 µM | 0.13% of 360,000 active | HEK293T StAR-luciferase reporter, LRH-1 transfected, 24 h | AID 602396;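 active = inhibition above the mean inhibition of all tested compounds plus 3 SD, cut at about 73% in these data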;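 note: 0% = DMSO wells and 100% = reporter-only cells lacking LRH-1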
SRC3 inh = inhibitors of human steroid receptor coactivator 3 (SRC3); Q9Y6Q9; HEK293 GAL4-SRC3 luciferase reporter, luminescence; inhibition, % at 3.6 µM; 0.17% of 360,000 active; AID 588352;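 active = inhibition above a per-campaign cutoff, the mean of all compounds plus 3 SD, cut at about 60% in these data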;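 note: 0% = DMSO-treated cells and 100% = gossypol-treated cells at 36 µM; higher means less SRC3-driven luciferase light from the GAL4 reporter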
VP16 Luc counter = VP16 inhibition counter-screen for COUP-TFII; 25% of 2,500 active; inhibition, % at 8.5 µM; AID 687007; shares compounds with NR2F2 inh; HEK293 Gal4-VP16 luciferase reporter, luminescence; in the data active = inhibition above about 13%
NR2F2 inh conf = confirmation of human COUP-TFII (NR2F2) inhibitors; shares compounds with NR2F2 inh; HEK293 NGFI-A luciferase reporter, luminescence; inhibition, % at 8.5 µM; 45% of 2,500 active; AID 687008;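 active = mean inhibition over three repeats above a set limit taken from the earlier primary screen, cut at about 38% in these data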;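 note: 100% = cells given the luciferase reporter alone without the COUP-TF2 vector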
Starred values were filed as active, the others as inactive; . = not tested or not shown; ! = not confirmed by another sample. Hits are enriched below; roughly 1.1% of the tested compounds scored in any of these assays.

SMILES	SRC2 inh	GalR3 antagonist	NR2F2 inh	SRC1 inh	LRH-1 inv ag	SRC3 inh	VP16 Luc counter	NR2F2 inh conf
Cc1cc(C)cc(C(=O)OCCN(C)C2CN(Cc3cn(Cc4cccc(F)c4)nn3)S(=O)(=O)C2)c1 (stereo not drawn)	0	.	-4	.	.	.	.	.
Cc1csc(SCC(=O)c2cc(C)n(Cc3cccs3)c2C)n1	36	-5	67*	29	28	43	37*	80*
COc1ccc(CN2C[C@]3(C=C(C)Cn4c(=O)n(-c5ccccc5)c(=O)n43)N(C(=O)OCc3ccccc3)C2=NC(=O)c2ccccc2)c(OC)c1	-10	.	-1	.	.	.	.	.
Cc1ccc2nc(NC(=O)c3ccccn3)sc2c1	28	-7	58*	-6	-7	12	10	28
Cc1ccccc1Cn1cc(CN2[C@@H](CC(C)C)COc3cccc(F)c3S2(=O)=O)nn1	0	.	-4	.	.	.	.	.
C=CCOC(=O)C1=C(C)N=c2sc(=C3C(=O)N(CC(=O)O)c4ccccc43)c(=O)n2C1c1ccc(OC)cc1 (stereo not drawn)	1	.	21	.	.	.	.	.
Cc1ccc(NC(=O)c2ccc(OC(F)(F)F)cc2)cc1S(=O)(=O)N(C)C	13	0	55*	2	27	13	-9	35
OCc1nc2ccccc2n1Cc1ccc(Cl)cc1	6	-5	10	14	20	-4	.	.
CS(=O)(=O)c1ccc(NC(=O)c2cccc(S(=O)(=O)N3CCN(Cc4ccccc4)CC3)c2)cc1	-2	-4	41*	-22	8	19	-6	16
Cc1ccc(NS(=O)(=O)c2cccc(C(=O)NC3CCN(Cc4ccccc4)CC3)c2)cc1	15	-7	40*	8	19	14	3	20
COc1ccc([C@H]2CC(=O)C=C(c3ccc(Oc4ccccc4)cc3)C2)cc1OC	40	7	44*	-7	-3	-4	-5	12
CCC(CO)[n+]1c(C)cc(/C=C2\Sc3ccccc3N2Cc2ccccc2)cc1C (stereo not drawn)	-22	10	85*	8	12	3	22*	87*
Cc1ccc(-c2csc(=Nc3cccnc3)n2CCCN2CCCC2=O)cc1C	-10	-2	-9	7	1	14	.	.
COc1cccc(NC(=S)N(Cc2cccc(Br)c2)CC2CCC(C(=O)O)CC2)c1 (stereo not drawn)	-1	-7	39*	-10	-6	2	-5	7
CCN(CC)S(=O)(=O)c1cc(NC(=O)C(=O)c2c(-c3ccccc3)cc3ccccn23)ccc1C	8	-5	39*	1	5	-2	12	18
C[n+]1ccc(/C=C/c2c[nH]c3ccc(F)cc23)cc1	-9	-7	38*	18	15	-8	5	24
O=C(CNc1cccc(S(=O)(=O)N2CCCCC2)c1)Nc1ccc(C(F)(F)F)cc1	6	-5	38*	15	9	7	-1	5
Fc1ccc(CC2CCN(c3ncnc4sccc34)CC2)cc1	.	.	74*	.	.	.	0	54*
CC(C)(C)c1ccc(OCCC(=O)OCC(=O)NC2CC2)cc1	40	-4	43*	13	6	-2	17*	4
O=C(c1cccs1)N1CCCC1	-9	-2	5	-40	6	2	.	.
Cc1cccc(Cn2c(NCCO)nc3c2c(=O)n(C)c(=O)n3C)c1	32	-5	52*	14	41	23	-7	25
CC(C)c1cc(C(=O)N(C2CCCCC2)C2CCCCC2)no1	-5	.	23	.	.	.	.	.
COc1ccc(OC)c(C2=Nn3c(nnc3C3CCCCC3)SC2)c1	-4	-2	6	3	34	11	.	.
CCc1cc(-c2nnn(CCC3COCCO3)c2CC)ccc1-c1cn(Cc2ccccc2)nn1 (stereo not drawn)	26	-4	66*	9	31	-2	-19	34
O=C(CNc1cccc(F)c1)Nc1cccc(S(=O)(=O)N2CCCCC2)c1	6	0	-16	-4	-10	5	.	.
SMILES	SRC2 inh	GalR3 antagonist	NR2F2 inh	SRC1 inh	LRH-1 inv ag	SRC3 inh	VP16 Luc counter	NR2F2 inh conf
CCCOc1ncnc2c1[nH]c1ccc(OC)cc12	-24	-5	-9	-93	-160	-63	.	.
CCOC(=O)Cc1nc(N2CCN(C(=O)C3CCCO3)CC2)c2c(C)c(C(=O)OCC)sc2n1 (stereo not drawn)	2	.	9	.	.	.	.	.
COc1cccc(CNc2nc3cc(-c4ccc(OC)c(OC)c4)sc3c(=O)n2C)c1	-16	5	-7	4	12	2	.	.
O=C(CCCN1C(=O)/C(=C/c2ccccc2Cl)SC1=S)NNC(=O)c1ccccc1	81*	-3	64*	37	37	40	28*	38*
C=CCN1[C@H](C)COc2cccc(F)c2S1(=O)=O	-1	.	-10	.	.	.	.	.
CC(=O)Nc1ccc(NC2=C/C(=N/S(=O)(=O)c3cccs3)c3ccccc3C2=O)cc1	43	-6	50*	-4	26	80*	17*	23
CC#CC[N+](C)(C)CCCCCCCCCCCC	2	1	44*	33	55	34	7	27
C=CCn1c(SCC(=O)Nc2ccccc2-c2ccccc2)nnc1-c1ccccc1	-4	.	22	.	.	.	.	.
COc1ccc(NC(=O)/C(Cl)=C(/Cl)S(=O)(=O)Cc2ccccc2)cn1	69*	-4	66*	-86	32	41	39*	59*
O=C(CCN1C(=O)/C(=C/c2ccccc2Cl)SC1=S)NNC(=O)c1ccccc1O	-9	-9	13	-13	-23	-1	.	.
NS(=O)(=O)c1ccc(NC(=O)COc2ccc(C(=O)c3ccc(F)cc3)cc2)cc1	36	0	38*	13	2	22	-1	8
O=C(Nc1ccc(Cc2ccncc2)cc1)c1ccc(S(=O)(=O)N2CCOCC2)cc1	9	-3	41*	24	25	26	3	28
CCCCCC(=O)N(O)C1CC(=O)N(c2ccccc2)C1=O (stereo not drawn)	4	-1	41*	3	-25	14	-4	36
CCn1cc(C(=O)NCc2cccc(F)c2)c(=O)c2cc(F)c(N3CCN(C(=O)c4ccco4)CC3)cc21	4	-1	38*	-11	26	6	-2	7
Cc1ccc(C(=O)O/N=C(\N)c2ccccn2)c(Cl)c1	77*	-9	78*	36	50	57	20*	47*
COc1cc(OC)c(OC)cc1CNc1cc(C)ccc1OC	29	-10	39*	9	26	27	7	18
